This is a sample that favours compounds with a hit; in the whole collection about 12% have one here.
HP1b chromo inh: HP1-beta chromodomain-methylated histone interaction inhibition | AlphaScreen HP1-beta / biotin-H3K9me3 peptide binding | Potency, µM (titrated, usually from 114 µM), actives largely listed as inhibitors | hit rate 0.56% among 390,000 | P83916; also: nearly all actives have a fitted effect of over 70% in size
Target sequence (P83916 whole entry, looked up): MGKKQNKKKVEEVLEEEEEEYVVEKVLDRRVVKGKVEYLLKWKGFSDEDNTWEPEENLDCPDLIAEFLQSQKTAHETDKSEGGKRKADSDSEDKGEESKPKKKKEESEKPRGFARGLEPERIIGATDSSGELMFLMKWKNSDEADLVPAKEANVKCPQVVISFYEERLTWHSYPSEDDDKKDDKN
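Compound inhibition of the preformed complex between 50 nM HP1-beta and 50 nM biotinylated H3K9me3 peptide was read by AlphaScreen. Buffer was PBS pH 7.4 with 0.01% Tween-20. Incubations ran 30 min at room temperature, with 10 ug/mL donor/acceptor beads.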
Sfp inh: blocks B. subtilis Sfp PPTase activity | Biochemical Sfp PPTase activity, qHTS | hit rate 3.5% among 310,000 | Q9F4F7 | Potency, µM, hits mostly inhibitors;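 also: the enzyme is Sfp with the accession as filed and its product quenches rhodamine fluorescence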
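Compounds were incubated with enzyme (final 15 nM) for 15 min at room temperature before substrate addition started the reaction. Fluorescence at 525 nm excitation, 598 nm emission was recorded immediately and after 30 minutes.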
JMJD2A Tudor: JMJD2A Tudor domain (human) inhibition; O75164; AlphaScreen JMJD2A-Tudor / H3K4me3 peptide binding; Potency, µM (doses to about 114 µM), most hits filed as inhibitors; hit rate 4.4% among 390,000; AID 504339; also: nearly all actives have a fitted effect of over 50% in size
L3MBTL1 block: inhibitors of human L3MBTL1; Q9Y468; AlphaScreen L3MBTL1–H3K9me1 peptide binding; Potency, µM (titrated, usually from 57.1 µM), hits mostly inhibitors; hit rate 0.66% among 230,000; AID 485360; also: nearly all actives have a fitted effect of over 60% in size
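First, the protein-peptide complex forms for 30 min at room temperature (L3MBTL1 50 nM, biotinylated H3K9me1 peptide 75 nM). Next, compounds are pin-transferred and incubated 30 min. Finally, AlphaScreen beads are added and read after 30 min.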
BAZ2B inh: blocks human BAZ2B | Potency, µM (titrated, usually from 114 µM), most hits filed as inhibitors | AlphaScreen BAZ2B-H3K14Ac peptide displacement | hit rate 4.4% among 360,000 | Q9UIF8; also: nearly all actives have a fitted effect of over 60% in size
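BAZ2B (50 nM) with biotin-H3(5-23)K14Ac peptide (50 nM) in PBS pH 7.4, 0.01% Tween-20, preformed 30 min, then compound 30 min at room temperature; top concentration 110uM. AlphaScreen streptavidin donor/nickel chelate acceptor beads (10 ug/mL final), 20 min dark, signal read.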
G9a inh: G9a (human) methyltransferase inhibition; Potency, µM (highest dose often 102 µM), actives largely listed as inhibitors; hit rate 8.8% among 350,000; Q96KQ7; G9a H3K9 monomethylation, AlphaScreen, 2 h; also: nearly all actives have a fitted effect of over 75% in size
Target sequence (Q96KQ7 913-1193 limits assumed): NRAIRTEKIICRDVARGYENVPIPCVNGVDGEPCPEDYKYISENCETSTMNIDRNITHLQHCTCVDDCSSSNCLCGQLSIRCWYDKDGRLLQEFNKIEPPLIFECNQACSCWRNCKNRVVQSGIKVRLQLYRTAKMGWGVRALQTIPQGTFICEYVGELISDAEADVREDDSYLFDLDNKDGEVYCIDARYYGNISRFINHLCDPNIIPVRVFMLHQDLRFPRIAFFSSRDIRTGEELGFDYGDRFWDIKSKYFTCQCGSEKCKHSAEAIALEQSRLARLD
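Enzyme 20 nM + cpd, 15 min RT; add b-H3K9 pep 500 nM / SAM 20 uM; 2 h RT; anti-H3K9me1 Ab 0.5 ug/mL + SA donor / anti-rabbit acceptor beads 20 ug/mL each, 10 min; AlphaScreen read.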
Hits are given with their value; ! = not confirmed by another sample; [ ] = dose if it differs, or a comment. Calls follow the shape of the dose curve; as a rule, active = well fitted curve in the direction sought with a large enough effect; inconclusive = small, poorly fitted or top-dose-only effect, or another doubt; inactive = no such curve, though single readings can be large; an effect the other way counts as inactive or inconclusive.

Screening O=C(Nc1ccc(O)c(-c2nc3ccccc3s2)c1)c1cc(=O)c2ccccc2o1 returned HP1b chromo inh inactive, Sfp inh inactive, JMJD2A Tudor inactive, L3MBTL1 block inactive, BAZ2B inh inactive and G9a inh inactive.
`COC(=O)c1sccc1NC(=S)N1CCC(C(N)=O)CC1` gave HP1b chromo inh inactive, Sfp inh 79.4µM, JMJD2A Tudor inactive and G9a inh inactive.
C=CCn1c(COc2ccc(Cl)cc2)nnc1SCC(=O)NCC(=O)OCC was read as HP1b chromo inh inactive, Sfp inh inactive, JMJD2A Tudor inactive, L3MBTL1 block inactive, BAZ2B inh inactive and G9a inh 28.2µM.
For O=C(CSc1ccc([N+](=O)[O-])cn1)Nc1ccc2c(c1)OCO2 the results were HP1b chromo inh inactive, Sfp inh inactive, JMJD2A Tudor inactive, BAZ2B inh inconclusive and G9a inh 45µM.
`CCn1cc([N+](=O)[O-])c(C(=O)N2N=C(c3ccc(OC)cc3OC)CC2c2ccccc2O)n1` (stereo not drawn) gave HP1b chromo inh inconclusive, Sfp inh inactive, JMJD2A Tudor inconclusive, L3MBTL1 block inactive, BAZ2B inh inactive and G9a inh 44.7µM.
For Cc1ccc2oc(-c3cccc(NC(=O)c4sc5c([N+](=O)[O-])cccc5c4Cl)c3)nc2c1 the results were HP1b chromo inh inactive, JMJD2A Tudor inactive, BAZ2B inh inactive and G9a inh inactive.
`Cc1cc(Nc2ccc(F)c(Cl)c2)n2nc(C)nc2n1` gave HP1b chromo inh inactive, Sfp inh inactive, JMJD2A Tudor inactive, L3MBTL1 block inactive, BAZ2B inh inactive and G9a inh inconclusive.
For O=[N+]([O-])c1cc(Br)c(O)c(/C=N/Nc2nnnn2-c2cccc3ccccc23)c1 the results were HP1b chromo inh inactive, Sfp inh inactive, JMJD2A Tudor 56µM, BAZ2B inh 79µM and G9a inh inactive[12.7 µM].
Screening O=C1[C@H]2[C@H]3[C@H](O)[C@H](O)C/C(=N/OC[C@@H](O)COCc4ccco4)[C@@H]3CC[C@@H]2C(=O)N1c1cccc(Oc2ccccc2)c1 returned Sfp inh inactive.
For COc1ccc2cc(CN(CCc3ccccc3)Cc3nnnn3Cc3ccco3)c(=O)[nH]c2c1 the results were HP1b chromo inh inactive, Sfp inh inactive, JMJD2A Tudor inactive, L3MBTL1 block inactive, BAZ2B inh inconclusive and G9a inh inconclusive.
Cc1ccc(S(=O)(=O)Nc2nc(C)c(NC(=O)Nc3ccc(Cl)cc3Cl)s2)cc1 was read as HP1b chromo inh inactive, Sfp inh 35.5µM, JMJD2A Tudor inactive, L3MBTL1 block inactive, BAZ2B inh inactive and G9a inh inconclusive.
CCOc1ccc(CCNC(=O)c2nnc(Cc3ccc(Cl)cc3Cl)o2)cc1OCC was read as HP1b chromo inh inactive, JMJD2A Tudor inactive, BAZ2B inh inactive and G9a inh inactive.
For Cc1ccc(C(=O)CC2(O)C(=O)N(Cc3ccccc3)c3ccccc32)c(C)c1 (stereo not drawn) the results were HP1b chromo inh inconclusive, JMJD2A Tudor 40µM, BAZ2B inh 10µM and G9a inh 2.2µM.
For COc1ccc2c(c1)CC(C(=O)Nc1c(C)cc(C)cc1C)CO2 (stereo not drawn) the results were HP1b chromo inh inactive, JMJD2A Tudor inactive, BAZ2B inh inactive and G9a inh inactive.
Screening O=C(NC(=S)Nc1cccc(NC(=S)NC(=O)c2ccccc2)c1)c1ccccc1 returned HP1b chromo inh inactive and JMJD2A Tudor inactive.
CCOC(=O)C1CCN(c2cc3c(cc2NC(=O)c2ccc(F)cc2)n(C)c(=O)n3C)CC1 was read as HP1b chromo inh inactive, Sfp inh inactive, JMJD2A Tudor inactive, BAZ2B inh inconclusive and G9a inh inactive[0.0925 µM].
Screening COc1ccc2ncc3c(-c4ccc(C)c(C)c4)nn(CC(=O)Nc4ccccc4)c3c2c1 returned HP1b chromo inh inactive, JMJD2A Tudor inactive, BAZ2B inh inactive and G9a inh inactive.
Cc1c(C(=O)Nc2ccc(F)cc2F)oc2c1-c1nn(Cc3c(F)cccc3Cl)cc1CC2 was read as HP1b chromo inh inactive, JMJD2A Tudor inactive, BAZ2B inh inactive and G9a inh inactive.
Screening COc1cc(/C=C/C(=O)O)ccc1O returned HP1b chromo inh inactive, Sfp inh inactive, JMJD2A Tudor inactive and G9a inh inactive[2.33 µM].
`Nc1c(Cl)cc(C2=NCCn3c2c2ccccc2[n+]3[O-])cc1Cl` gave HP1b chromo inh inactive, JMJD2A Tudor 3.5µM, L3MBTL1 block inactive, BAZ2B inh inconclusive and G9a inh inconclusive.
Screening CCc1cccc(C)c1NC(=O)COCc1cc(-c2ccc3c(c2)OCO3)on1 returned HP1b chromo inh inactive, JMJD2A Tudor inactive, BAZ2B inh inactive and G9a inh inactive.
Screening COc1ccc(-n2c(C)cc(/C=C3\C(=N)N4N=C(CC(=O)N5CCOCC5)SC4=NC3=O)c2C)cc1 returned HP1b chromo inh inactive, Sfp inh inactive, JMJD2A Tudor inactive, BAZ2B inh 45µM and G9a inh inactive[0.0925 µM].
Screening Cc1ccc(C#CC2C=CC(Oc3ccc4c(c3)OCO4)C(CO)O2)c(C)c1 (stereo not drawn) returned Sfp inh inactive.
COc1ccc(-c2csc(Nc3ccccc3)[n+]2CC(O)c2ccc([N+](=O)[O-])cc2)cc1 (stereo not drawn) was read as HP1b chromo inh inconclusive, Sfp inh inactive, JMJD2A Tudor inconclusive, L3MBTL1 block inactive, BAZ2B inh inconclusive and G9a inh 14.1µM.
COC(=O)c1c(-c2cccs2)csc1NC(=O)c1ccc(Br)cc1 was read as HP1b chromo inh inactive, JMJD2A Tudor inactive, BAZ2B inh inactive and G9a inh 1.6µM.
For S=c1[nH]nc(C2COc3ccccc3O2)o1 (stereo not drawn) the results were HP1b chromo inh inactive, Sfp inh inactive, JMJD2A Tudor inactive, L3MBTL1 block inactive, BAZ2B inh inactive and G9a inh 31.6µM.
For CCN(c1ccccc1)S(=O)(=O)c1cc(NC(=O)CN2CCN(C)CC2)ccc1Cl the results were HP1b chromo inh inconclusive, JMJD2A Tudor 0.891µM and L3MBTL1 block inactive.
Screening Cc1nnc(NC(=O)CCN2C(=O)/C(=C\c3ccccc3)SC2=S)s1 returned HP1b chromo inh inactive, Sfp inh inactive, JMJD2A Tudor inactive, L3MBTL1 block inactive, BAZ2B inh inactive and G9a inh 79µM.
For Cc1cc(C)cc(NC(=O)CN2C(=O)c3ccccc3Sc3ccc(C(=O)N4CCCC4)cc32)c1 the results were HP1b chromo inh inactive, JMJD2A Tudor inactive, BAZ2B inh inactive and G9a inh inconclusive.
Screening CCOc1ccc(C(c2c(C)[nH]n(-c3ccccc3)c2=O)c2c(C)[nH]n(-c3ccccc3)c2=O)cc1OC returned HP1b chromo inh inconclusive, JMJD2A Tudor inconclusive, BAZ2B inh inconclusive and G9a inh 8.91µM.
Cn1c(=O)nc2n(Cc3ccccc3)c3ccccc3cc-2c1=O was read as HP1b chromo inh inactive, Sfp inh inactive, JMJD2A Tudor inactive, L3MBTL1 block inactive, BAZ2B inh inactive and G9a inh 8.9µM.
CN(C)CCN(C(=O)c1ccc2ccccc2c1)c1nc2ccc(Br)cc2s1 was read as HP1b chromo inh inactive, Sfp inh inactive, JMJD2A Tudor inconclusive and BAZ2B inh inactive.
